From PubChem BioAssay
HP1b binding inh: inhibitors of HP1-beta chromodomain binding to methylated histone tails | AlphaScreen HP1-beta / biotin-H3K9me3 peptide binding | 0.56% of 390,000 active | Potency, µM (doses to about 114 µM), for the others: top-dose activity change, negative = inhibition, usual class: inhibitors; also: potency is read from the fitted curve at half-maximal effect; nearly all actives have a fitted effect of over 70% in size
Target sequence (P83916 whole entry, looked up): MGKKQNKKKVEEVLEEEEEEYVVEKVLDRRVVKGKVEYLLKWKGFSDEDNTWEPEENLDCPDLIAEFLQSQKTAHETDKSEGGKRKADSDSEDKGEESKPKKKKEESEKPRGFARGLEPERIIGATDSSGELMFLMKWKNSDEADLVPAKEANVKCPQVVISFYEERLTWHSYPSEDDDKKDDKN
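Compound inhibition of the preformed complex between 50 nM HP1-beta and 50 nM biotinylated H3K9me3 peptide was read by AlphaScreen. Buffer was PBS pH 7.4 with 0.01% Tween-20. Incubations ran 30 min at room temperature, with 10 ug/mL donor/acceptor beads.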
L3MBTL1 block: inhibitors of human L3MBTL1; Q9Y468; AlphaScreen L3MBTL1–H3K9me1 peptide binding; Potency, µM (series often up to 57.1 µM), inactives show at the highest dose activity, negative = inhibition, hits mostly inhibitors; 0.66% of 230,000 active; AID 485360; also: potency is read from the fitted curve at half-maximal effect; % is scaled to controls: 0 for no effect and ±100 for the full control effect; nearly all actives have a fitted effect of over 60% in size
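First, the protein-peptide complex forms for 30 min at room temperature (L3MBTL1 50 nM, biotinylated H3K9me1 peptide 75 nM). Next, compounds are pin-transferred and incubated 30 min. Finally, AlphaScreen beads are added and read after 30 min.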
PI5P4Ka inh: inhibitors of human PI5P4K alpha | max response, % | 1.2% of 330,000 active | PI5P4Kalpha enzyme, ADP-Glo luminescence, 60 min; active compounds read low; active = max response of -50% or lower; inconclusive = between -30% and -50%; inactive = -30% or higher; also: value at the top dose of about 77 µM; % is scaled to controls: 0 for no effect and ±100 for the full control effect
Target sequence (P48426 whole entry, looked up): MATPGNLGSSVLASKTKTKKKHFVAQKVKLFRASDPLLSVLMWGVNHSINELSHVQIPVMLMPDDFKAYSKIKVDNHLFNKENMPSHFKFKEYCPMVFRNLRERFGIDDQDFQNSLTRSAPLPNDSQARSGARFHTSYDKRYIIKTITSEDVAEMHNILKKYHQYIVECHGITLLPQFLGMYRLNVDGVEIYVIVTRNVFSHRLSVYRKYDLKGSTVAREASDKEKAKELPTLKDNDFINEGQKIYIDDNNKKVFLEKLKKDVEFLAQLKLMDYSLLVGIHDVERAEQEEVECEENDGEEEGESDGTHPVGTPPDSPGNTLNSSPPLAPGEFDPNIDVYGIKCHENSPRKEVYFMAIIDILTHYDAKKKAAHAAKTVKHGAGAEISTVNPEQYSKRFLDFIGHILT
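PI5P4Kalpha ADP-Glo assay; 5 microM ATP final; 60 min RT reaction; HEPES pH 7.4/EGTA/CHAPS, 5% DMSO; controls lacking substrate or enzyme; luminescent end-point.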
G9a block: blocks human histone lysine methyltransferase G9a | Q96KQ7 | G9a H3K9 monomethylation, AlphaScreen, 2 h | Potency, µM (top dose mostly 102 µM), for inactives: at the highest dose activity, negative = inhibition, hits mostly inhibitors | 8.8% of 350,000 active | AID 504332; also: potency is read from the fitted curve at half-maximal effect; % is scaled to controls: 0 for no effect and ±100 for the full control effect; nearly all actives have a fitted effect of over 75% in size
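Compounds were preincubated with 20 nM G9a for 15 min, after which biotinylated H3K9 peptide (500 nM) and SAM (20 uM) started a 2 h room-temperature reaction. Monomethylated product was quantified by antibody-based AlphaScreen chemiluminescence.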
BAZ2B inh: BAZ2B (human) inhibition. AlphaScreen BAZ2B-H3K14Ac peptide displacement. Potency, µM (titrated, usually from 114 µM), without a hit: at the highest dose activity change, negative = inhibition, actives largely listed as inhibitors. 4.4% of 360,000 active. AID 504333; also: potency is read from the fitted curve at half-maximal effect; % is scaled to controls: 0 for no effect and ±100 for the full control effect; nearly all actives have a fitted effect of over 60% in size
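In this displacement format the biotinylated H3(5-23) peptide acetylated at Lys14 serves as ligand at 50 nM, with BAZ2B at 50 nM in PBS pH 7.4 containing 0.01% Tween-20. Donor and acceptor beads are 10 ug/mL final.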
JMJD2A Tudor: JMJD2A Tudor domain (human) inhibition; 4.4% of 390,000 active; Potency, µM (series often up to 114 µM), for the others: at the highest dose activity change, negative = inhibition, hits mostly inhibitors; AID 504339; AlphaScreen JMJD2A-Tudor / H3K4me3 peptide binding; O75164; also: potency is read from the fitted curve at half-maximal effect; % is scaled to controls: 0 for no effect and ±100 for the full control effect; nearly all actives have a fitted effect of over 50% in size
* hit, by the source's call; ? = inconclusive; . = no result given; [ ] = remark or other dose. Shown are actives, neighbours in structure and some others; about 11% of the full set was active somewhere. Unless noted, calls follow the shape of the dose curve; as a rule, active = well fitted inhibition curve with a large enough effect; inconclusive = small, poorly fitted or top-dose-only effect; inactive = no such curve, though single readings can be large or run the other way.

SMILES	HP1b binding inh	L3MBTL1 block	PI5P4Ka inh	G9a block	BAZ2B inh	JMJD2A Tudor
C=C(C)CSc1nc2sc3c(c2c(=O)n1Cc1ccccc1)CC(C)(CC)OC3 (stereo not given)	34%	.	.	3%[59 µM]	2%	-5%
COc1ccccc1N1CCN(C2CC(=O)N(c3cccc(Br)c3)C2=O)CC1 (stereo not given)	21%	5%	-4	.	-3%	-29%
COc1ccc(-n2cc(C(=O)Oc3cc(C)cc(C)c3)c3ccccc3c2=O)cc1	13%[57 µM]	.	.	-13%[59 µM]	-8%	-6%
CCc1ccccc1N(C)C(=O)Cn1cnc2sc(C)c(S(=O)(=O)N3CCC(C)CC3)c2c1=O	40%	.	.	-20%[59 µM]	-6%	-10%
COc1cc(C(=O)N(Cc2ccccn2)CC2CCCO2)cc(OC)c1OC (stereo not given)	-17%	.	.	-39%[12.7 µM]	56µM*	18µM*
CC(C)(C=O)C1=CC(=O)c2ccccc2C1=O	5µM*	-11%	-52*	1.8µM*	50µM*	25µM*
COc1cc(C#N)ccc1OC(=O)c1cccc(S(=O)(=O)N2CCN(C)CC2)c1	18%	-4%	1	50µM*	11%	-6%
Cc1ccc(C(=O)NC(=S)NNC(=O)c2ccccc2[N+](=O)[O-])cc1	-26%	99%	?	8.9µM*	3%	56µM*
CCOc1ccc2nc(/N=C/c3nc(-c4ccc(Br)cc4)oc3O)sc2c1	?	-6%	-63*	14%	14%	-19%
COCCCNc1oc(-c2ccccc2Cl)nc1C#N	-3%	-6%	-1	?	-39%	-22%
CCOc1cc(CNc2ccccc2)cc(Br)c1OCc1ccc(F)cc1	62%	.	13	74%[59 µM]	0%	12%
COc1ccccc1CNCC(=O)Nc1ccc(C#N)cc1	-21%	.	9	5.6µM*	50µM*	?
Cc1ccsc1/C=N/n1c(C2CCCCC2)n[nH]c1=S	-12%	1%	-4	1.4µM*	6%	?
CCCC(NC(=O)Cc1c(C)c2cc3c(C)c(C)oc3c(C)c2oc1=O)C(=O)N[C@@H](Cc1ccccc1)C(=O)O (stereo not given in full)	?	.	-6	-133%[12.7 µM]	50µM*	56µM*
Cc1cccc(NC(=O)CSc2nc(-c3cccs3)cc(C(F)(F)F)c2C#N)c1	23%	.	.	-6%[59 µM]	0%	-5%
CC1(C)C2CCC(CN=C(N)CSS(=O)(=O)O)C1C2 (stereo not given)	.	.	-17	.	.	.
COc1ccc(N2CCN(C(=O)CN(Cc3ccc(Cl)cc3)S(C)(=O)=O)CC2)cc1	-21%	.	.	79µM*	?	?
CCC1Nc2ncnc(N3CCN(c4ccccc4)CC3)c2N(Cc2ccc(OC)cc2)C1=O (stereo not given)	7%	-9%	-4	10%[2.33 µM]	?	?
Cc1cccc(-c2nc3scc(CCNS(=O)(=O)c4ccc(Oc5ccccc5)cc4)n3n2)c1	14%	.	.	8%[59 µM]	-3%	-13%
Cc1cccc(-c2nc(CC(=O)Nc3cccc(S(=O)(=O)NC4=NCCC4)c3)cs2)c1	20%	-4%	-23	?	3%	-19%
CCN1CCN(CC(=O)c2cc(Cl)ccc2Cl)CC1	24%	-27%	-1	14µM*	-24%	-18%
O=C(c1cccc(F)c1)N1CCC(N2CCOCC2)CC1	?	.	6	?	50µM*	7.9µM*
Cc1[nH]c2ccccc2c1/C=N/Nc1cccc(C(=O)O)c1	-15%	-26%	-28	4µM*	?	?
Cc1cc(C)c2c(-n3cccc3)c(C(=O)NNS(=O)(=O)c3ccc(Br)cc3)sc2n1	12%	-7%	-1	?	?	56µM*
Cc1c(Cl)cccc1NC(=O)C(=O)NCC(c1cccnc1)N1CCN(c2ccccc2)CC1 (stereo not given)	35%	.	.	5%[59 µM]	7%	-15%
SMILES	HP1b binding inh	L3MBTL1 block	PI5P4Ka inh	G9a block	BAZ2B inh	JMJD2A Tudor
CCOC(=O)C(Sc1nnc(-c2ccncc2)o1)C(C)=O (stereo not given)	10%	18%	.	7.9µM*	3%	?
CCOC(=O)c1ccc(N2CSC3=C(C#N)C(c4cccs4)CC(=O)N3C2)cc1 (stereo not given)	?	-3%	-70*	5.6µM*	45µM*	28µM*
COc1ccc(C)cc1Nc1n[n+](-c2ccccc2)c(-c2c(OC)ccc3ccccc23)s1	-16%	-9%	-54*	21%[2.33 µM]	?	?
Cc1ccc(-c2nc3ccccc3nc2-c2ccccc2)cc1	114%	25%	7	.	10%	82%
CSc1ccc(CCNC(=O)CCn2c(=O)c3cccn3c3cccnc32)cc1	9%	.	.	-1%[59 µM]	-1%	-9%
NNc1ccc2nncn2n1	17%	2%	-6	50µM*	-13%	-4%
O=C(Nc1ccccc1)c1ccc(-c2ccccc2Cl)o1	25%	7%	-1	50µM*	-4%	8%
Cc1ccccc1NC(=O)Cc1nc(COC(=O)c2ccc(Cl)nc2)cs1	2%	8%	1	?	-4%	-18%
CN(C)/C=C/C(=O)c1ccc(-n2cccc2)cc1	18%	-13%	-28	?	?	?
O=[S+]([O-])(c1ccc2c(c1)OCCO2)N1CCN([S+](=O)([O-])c2ccc(F)cc2Cl)CC1	.	.	.	.	.	-11%
CCOC(=O)CSc1nc2ccccc2c(=O)n1CCc1ccc(OC)c(OC)c1	22%	.	.	2%[59 µM]	-19%	-17%
O=C(CSc1nnc2scc(-c3ccc(Cl)cc3)n12)Nc1ccccc1F	35%	.	.	2%[59 µM]	-1%	-12%
